Results as given in publication PMC7862700, “An all-to-all approach to the identification of sequence-specific readers for epigenetic DNA modifications on cytosine”.

Tests used:
Assay in all cases: DAPPL (digital affinity profiling via proximity ligation, sequencing); 10 mM Tris-HCl pH 7.5, 50 mM NaCl, 1 mM DTT, 4% glycerol, room temperature, 30 min; GST-TFs on glutathione beads, 16-mer random dsDNA library, 0.1% formaldehyde crosslink after washing; high values mean tight binding
Details in all cases: protein: recombinant; tags: N-terminal GST; dsDNA, one strand shown
FLI1 = target: T1, FLI1 (Homo sapiens, UniProt Q01543 1-452)
T1 sequence: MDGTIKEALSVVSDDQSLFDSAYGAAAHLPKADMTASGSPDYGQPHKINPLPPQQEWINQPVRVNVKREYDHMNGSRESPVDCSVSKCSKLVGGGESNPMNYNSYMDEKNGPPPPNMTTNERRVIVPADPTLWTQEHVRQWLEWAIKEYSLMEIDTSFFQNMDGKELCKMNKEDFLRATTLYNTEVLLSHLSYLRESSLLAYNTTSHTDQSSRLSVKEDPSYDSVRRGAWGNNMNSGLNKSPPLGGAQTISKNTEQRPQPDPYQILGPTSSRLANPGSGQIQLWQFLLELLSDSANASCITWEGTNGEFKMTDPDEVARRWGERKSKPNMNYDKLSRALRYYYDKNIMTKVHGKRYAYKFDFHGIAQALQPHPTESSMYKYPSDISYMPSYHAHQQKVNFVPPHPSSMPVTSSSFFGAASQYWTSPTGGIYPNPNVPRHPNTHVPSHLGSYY
Method in brief: (§1)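 Pools were built from human transcription factors expressed in yeast as GST fusions, captured on glutathione beads and DNA-barcoded, along with a tag-only sample. Incubation with 200 nmole of a 16-mer random double-stranded DNA library lasted 30 min at room temperature in Tris/NaCl/DTT/glycerol buffer, and was followed by washing, 0.1% formaldehyde crosslinking, proximity ligation, PCR amplification and Illumina NextSeq500 sequencing. Binding signal is the quotient of each hexamer's read frequency for a factor and its frequency for the tag-only sample.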

ELK1 = target: T2, ELK1 (Homo sapiens, UniProt P19419 1-428)
T2 sequence: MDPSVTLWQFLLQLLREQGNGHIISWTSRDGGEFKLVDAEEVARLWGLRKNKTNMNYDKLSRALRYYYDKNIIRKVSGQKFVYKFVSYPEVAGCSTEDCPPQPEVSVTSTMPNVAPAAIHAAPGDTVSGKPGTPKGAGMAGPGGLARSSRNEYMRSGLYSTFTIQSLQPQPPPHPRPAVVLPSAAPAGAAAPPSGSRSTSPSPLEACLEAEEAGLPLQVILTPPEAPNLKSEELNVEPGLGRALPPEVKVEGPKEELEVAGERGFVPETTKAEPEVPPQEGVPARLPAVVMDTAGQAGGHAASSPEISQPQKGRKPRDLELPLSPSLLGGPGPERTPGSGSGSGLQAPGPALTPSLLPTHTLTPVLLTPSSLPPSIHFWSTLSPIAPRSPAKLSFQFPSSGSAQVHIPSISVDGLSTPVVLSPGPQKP
Method in brief: as §1

GABPA = target: T3, GABPA (Homo sapiens, UniProt Q06546 1-454)
T3 sequence: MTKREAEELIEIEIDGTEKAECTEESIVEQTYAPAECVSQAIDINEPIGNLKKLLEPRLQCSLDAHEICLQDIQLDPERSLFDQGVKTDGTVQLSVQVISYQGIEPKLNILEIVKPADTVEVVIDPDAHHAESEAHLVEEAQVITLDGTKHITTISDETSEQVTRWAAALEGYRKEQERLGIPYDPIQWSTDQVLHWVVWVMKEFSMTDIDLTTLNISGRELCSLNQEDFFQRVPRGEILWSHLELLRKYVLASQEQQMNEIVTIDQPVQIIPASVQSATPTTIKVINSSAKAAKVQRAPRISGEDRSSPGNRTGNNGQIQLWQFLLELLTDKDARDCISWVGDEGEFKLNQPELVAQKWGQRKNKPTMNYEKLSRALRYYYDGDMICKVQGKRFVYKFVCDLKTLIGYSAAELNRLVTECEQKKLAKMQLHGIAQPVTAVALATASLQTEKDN
Method in brief: as §1

ERG = target: T4, ERG (Homo sapiens, UniProt P11308 1-479)
T4 sequence: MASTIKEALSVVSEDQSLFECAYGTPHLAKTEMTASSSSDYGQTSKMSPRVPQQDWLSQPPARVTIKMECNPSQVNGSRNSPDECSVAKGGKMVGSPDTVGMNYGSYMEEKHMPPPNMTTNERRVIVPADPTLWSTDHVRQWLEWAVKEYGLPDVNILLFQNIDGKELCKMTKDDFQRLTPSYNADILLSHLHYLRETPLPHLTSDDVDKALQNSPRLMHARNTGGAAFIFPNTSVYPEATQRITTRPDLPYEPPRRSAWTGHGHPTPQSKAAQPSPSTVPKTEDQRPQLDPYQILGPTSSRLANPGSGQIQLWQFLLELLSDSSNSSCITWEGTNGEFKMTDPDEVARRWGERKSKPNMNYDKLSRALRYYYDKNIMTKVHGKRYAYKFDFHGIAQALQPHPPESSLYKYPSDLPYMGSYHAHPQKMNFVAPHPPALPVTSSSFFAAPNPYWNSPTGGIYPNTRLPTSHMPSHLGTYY
Method in brief: as §1

ELF1 = ELF1 (Homo sapiens, UniProt P32519 1-619)
Method in brief: as §1

EHF = target: T5, EHF (Homo sapiens, UniProt Q9NZC4 1-300)
T5 sequence: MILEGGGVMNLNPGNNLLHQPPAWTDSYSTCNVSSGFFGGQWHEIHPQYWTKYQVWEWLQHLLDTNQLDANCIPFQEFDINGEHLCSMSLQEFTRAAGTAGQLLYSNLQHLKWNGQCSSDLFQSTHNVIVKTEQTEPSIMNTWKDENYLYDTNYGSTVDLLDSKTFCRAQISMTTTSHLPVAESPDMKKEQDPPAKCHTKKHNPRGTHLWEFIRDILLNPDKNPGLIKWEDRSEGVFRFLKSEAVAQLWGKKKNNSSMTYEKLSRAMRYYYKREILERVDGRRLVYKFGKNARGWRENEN
Method in brief: as §1

SPI1 = SPI1 (Homo sapiens, UniProt P17947 1-270)
Method in brief: as §1

SPIB = SPIB (Homo sapiens, UniProt Q01892 1-262)
Method in brief: as §1

ELK3 = target: T6, ELK3 (Homo sapiens, UniProt P41970 1-407)
T6 sequence: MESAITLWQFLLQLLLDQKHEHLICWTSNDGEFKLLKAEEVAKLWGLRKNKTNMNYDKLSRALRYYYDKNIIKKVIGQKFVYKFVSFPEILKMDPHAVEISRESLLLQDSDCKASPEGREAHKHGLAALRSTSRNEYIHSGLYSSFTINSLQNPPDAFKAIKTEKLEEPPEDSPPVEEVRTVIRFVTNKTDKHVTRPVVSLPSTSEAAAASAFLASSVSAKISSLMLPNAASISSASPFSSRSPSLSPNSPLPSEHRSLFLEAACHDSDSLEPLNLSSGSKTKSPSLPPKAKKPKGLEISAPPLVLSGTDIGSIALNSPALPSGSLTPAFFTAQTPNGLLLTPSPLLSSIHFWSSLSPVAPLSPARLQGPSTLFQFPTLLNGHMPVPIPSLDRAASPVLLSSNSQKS
Method in brief: as §1

Sequence of SPIB (Q01892 whole entry): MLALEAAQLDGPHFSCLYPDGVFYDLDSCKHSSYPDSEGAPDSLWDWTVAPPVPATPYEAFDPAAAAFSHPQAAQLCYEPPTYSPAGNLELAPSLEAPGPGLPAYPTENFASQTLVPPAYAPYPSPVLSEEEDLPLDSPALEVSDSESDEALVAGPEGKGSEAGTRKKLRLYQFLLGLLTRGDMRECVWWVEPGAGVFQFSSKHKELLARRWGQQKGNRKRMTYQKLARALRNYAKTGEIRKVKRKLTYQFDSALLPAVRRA
Sequence of ELF1 (P32519 whole entry): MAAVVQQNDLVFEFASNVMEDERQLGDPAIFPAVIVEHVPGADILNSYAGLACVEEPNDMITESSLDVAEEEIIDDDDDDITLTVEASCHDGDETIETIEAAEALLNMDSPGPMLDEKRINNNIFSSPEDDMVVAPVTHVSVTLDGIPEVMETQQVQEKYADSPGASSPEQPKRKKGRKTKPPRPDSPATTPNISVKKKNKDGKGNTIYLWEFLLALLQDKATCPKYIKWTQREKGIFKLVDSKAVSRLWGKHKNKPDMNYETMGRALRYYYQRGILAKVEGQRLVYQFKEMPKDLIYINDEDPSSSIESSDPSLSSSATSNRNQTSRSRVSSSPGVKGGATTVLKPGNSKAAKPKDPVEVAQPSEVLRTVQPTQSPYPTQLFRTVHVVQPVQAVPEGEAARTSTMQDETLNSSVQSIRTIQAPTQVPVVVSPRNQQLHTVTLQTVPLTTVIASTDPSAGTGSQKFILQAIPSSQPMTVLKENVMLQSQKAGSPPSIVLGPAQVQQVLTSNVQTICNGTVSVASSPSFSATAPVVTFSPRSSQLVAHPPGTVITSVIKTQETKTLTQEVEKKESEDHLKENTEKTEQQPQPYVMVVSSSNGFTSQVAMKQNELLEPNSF

TACATT was tested, and the binding signal (FLI1) was 1.32 fold enrichment (6-mer frequency, TF over GST control), the binding signal (ELK1) was 1.17 fold enrichment (6-mer frequency, TF over GST control) and the binding signal (GABPA) was 1.23 fold enrichment (6-mer frequency, TF over GST control). The binding signal (ERG) was 1.21 fold enrichment (6-mer frequency, TF over GST control), the binding signal (ELF1) was 1.26 fold enrichment (6-mer frequency, TF over GST control) and the binding signal (EHF) was 1.19 fold enrichment (6-mer frequency, TF over GST control). The binding signal (SPI1) was 1.14 fold enrichment (6-mer frequency, TF over GST control), the binding signal (SPIB) was 1.29 fold enrichment (6-mer frequency, TF over GST control) and the binding signal (ELK3) was 1.23 fold enrichment (6-mer frequency, TF over GST control).

For CGAATT, the binding signal (FLI1) was 1.13 fold enrichment (6-mer frequency, TF over GST control), the binding signal (ELK1) was 1.1 fold enrichment (6-mer frequency, TF over GST control) and the binding signal (GABPA) was 1.27 fold enrichment (6-mer frequency, TF over GST control). The binding signal (ERG) was 1.23 fold enrichment (6-mer frequency, TF over GST control), the binding signal (ELF1) was 1.2 fold enrichment (6-mer frequency, TF over GST control) and the binding signal (EHF) was 1.19 fold enrichment (6-mer frequency, TF over GST control). For the same sequence, the binding signal (SPI1) was 1.22 fold enrichment (6-mer frequency, TF over GST control), the binding signal (SPIB) was 1.23 fold enrichment (6-mer frequency, TF over GST control) and the binding signal (ELK3) was 1.23 fold enrichment (6-mer frequency, TF over GST control).

With TGACAC the binding signal (FLI1) was 1.13 fold enrichment (6-mer frequency, TF over GST control), the binding signal (ELK1) was 1.27 fold enrichment (6-mer frequency, TF over GST control) and the binding signal (GABPA) was 1.07 fold enrichment (6-mer frequency, TF over GST control). The binding signal (ERG) was 1.2 fold enrichment (6-mer frequency, TF over GST control), the binding signal (ELF1) was 1.17 fold enrichment (6-mer frequency, TF over GST control) and the binding signal (EHF) was 1.15 fold enrichment (6-mer frequency, TF over GST control). For the same sequence, the binding signal (SPI1) was 1.13 fold enrichment (6-mer frequency, TF over GST control), the binding signal (SPIB) was 1.11 fold enrichment (6-mer frequency, TF over GST control) and the binding signal (ELK3) was 1.22 fold enrichment (6-mer frequency, TF over GST control).

CCTGTA was tested, and the binding signal (FLI1) was 1.31 fold enrichment (6-mer frequency, TF over GST control), the binding signal (ELK1) was 1.16 fold enrichment (6-mer frequency, TF over GST control) and the binding signal (GABPA) was 1.12 fold enrichment (6-mer frequency, TF over GST control). For the same sequence, the binding signal (ERG) was 1.28 fold enrichment (6-mer frequency, TF over GST control), the binding signal (ELF1) was 1.14 fold enrichment (6-mer frequency, TF over GST control) and the binding signal (EHF) was 1.14 fold enrichment (6-mer frequency, TF over GST control). For the same sequence, the binding signal (SPI1) was 1.28 fold enrichment (6-mer frequency, TF over GST control), the binding signal (SPIB) was 1.19 fold enrichment (6-mer frequency, TF over GST control) and the binding signal (ELK3) was 1.28 fold enrichment (6-mer frequency, TF over GST control).

For CCTAAC, the binding signal (FLI1) was 1.56 fold enrichment (6-mer frequency, TF over GST control), the binding signal (ELK1) was 1.43 fold enrichment (6-mer frequency, TF over GST control) and the binding signal (GABPA) was 1.37 fold enrichment (6-mer frequency, TF over GST control). For the same sequence, the binding signal (ERG) was 1.42 fold enrichment (6-mer frequency, TF over GST control), the binding signal (ELF1) was 1.44 fold enrichment (6-mer frequency, TF over GST control) and the binding signal (EHF) was 1.31 fold enrichment (6-mer frequency, TF over GST control). The binding signal (SPI1) was 1.48 fold enrichment (6-mer frequency, TF over GST control), the binding signal (SPIB) was 1.4 fold enrichment (6-mer frequency, TF over GST control) and the binding signal (ELK3) was 1.42 fold enrichment (6-mer frequency, TF over GST control).

ATCCCG was tested, and the binding signal (FLI1) was 1.5 fold enrichment (6-mer frequency, TF over GST control), the binding signal (ELK1) was 1.36 fold enrichment (6-mer frequency, TF over GST control) and the binding signal (GABPA) was 1.47 fold enrichment (6-mer frequency, TF over GST control). The binding signal (ERG) was 1.44 fold enrichment (6-mer frequency, TF over GST control), the binding signal (ELF1) was 1.42 fold enrichment (6-mer frequency, TF over GST control) and the binding signal (EHF) was 1.39 fold enrichment (6-mer frequency, TF over GST control). The binding signal (SPI1) was 1.32 fold enrichment (6-mer frequency, TF over GST control), the binding signal (SPIB) was 1.39 fold enrichment (6-mer frequency, TF over GST control) and the binding signal (ELK3) was 1.34 fold enrichment (6-mer frequency, TF over GST control).

CATGAT was tested, and the binding signal (FLI1) was 1.15 fold enrichment (6-mer frequency, TF over GST control), the binding signal (ELK1) was 1.06 fold enrichment (6-mer frequency, TF over GST control) and the binding signal (GABPA) was 1.19 fold enrichment (6-mer frequency, TF over GST control). For the same sequence, the binding signal (ERG) was 1.03 fold enrichment (6-mer frequency, TF over GST control), the binding signal (ELF1) was 1.09 fold enrichment (6-mer frequency, TF over GST control) and the binding signal (EHF) was 1.09 fold enrichment (6-mer frequency, TF over GST control). The binding signal (SPI1) was 1.03 fold enrichment (6-mer frequency, TF over GST control), the binding signal (SPIB) was 1.04 fold enrichment (6-mer frequency, TF over GST control) and the binding signal (ELK3) was 1.19 fold enrichment (6-mer frequency, TF over GST control).
